# Results published in PubChem BioAssay.
# The list shows a part of the results. The source made the active and inactive calls. Unless noted, no stated cut-off is given here; in the data, active means activity above about 50%; inactive means the rest.
# Columns and labels:
# [1] = inhibitors of PAF-induced NFkB signaling in CF airway cells, dose response, cell-based, uHTS hits, panel, cytotoxicity readout (AID 624344); settings: CF bronchial epithelial cells, PAF-induced NFkB reporter inhibition, with PAF, run 1; at 79 µM (top of the series)
# [2] = as above; settings: CF bronchial epithelial cells, PAF-induced NFkB reporter inhibition, with PAF, run 2; at 79 µM (top of the series)
# [3] = target: Tumor necrosis factor receptor superfamily member 10B (Homo sapiens) (UniProt O14763); assay: caspase-8 TRAIL sensitization, hit retest, confirmation, cell-based, NB7+caspase-8, with/without TRAIL, luminescence panel (AID 651596); settings: NB7 neuroblastoma + caspase-8, TRAIL sensitization, luminescence viability, with TRAIL, mean of runs, at 10 µM, stronger effect = higher value
# Sequence of Tumor necrosis factor receptor superfamily member 10B (Homo sapiens) (O14763 whole entry, looked up): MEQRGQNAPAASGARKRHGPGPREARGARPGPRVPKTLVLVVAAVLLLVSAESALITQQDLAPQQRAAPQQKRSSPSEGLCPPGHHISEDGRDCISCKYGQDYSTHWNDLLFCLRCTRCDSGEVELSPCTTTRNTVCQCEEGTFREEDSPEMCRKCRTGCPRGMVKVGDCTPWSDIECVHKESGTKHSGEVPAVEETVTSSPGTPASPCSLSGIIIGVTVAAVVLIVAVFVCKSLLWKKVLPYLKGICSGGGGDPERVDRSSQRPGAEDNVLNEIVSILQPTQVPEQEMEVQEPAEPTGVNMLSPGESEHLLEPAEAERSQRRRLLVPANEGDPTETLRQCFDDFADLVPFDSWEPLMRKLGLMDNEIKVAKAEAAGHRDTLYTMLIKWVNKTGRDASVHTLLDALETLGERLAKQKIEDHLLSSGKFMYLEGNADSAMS
# [4] = as above; settings: NB7 neuroblastoma + caspase-8, without TRAIL, luminescence viability, without TRAIL, mean of runs, at 10 µM
# [5] = HIF-2a reporter inhibitor retest, confirmation, luminescence, 786-0 RCC cells (AID 651580;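 active means mean inhibition across four replicates of at least 40 percent at the single tested concentration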); settings: HIF-2a luciferase reporter luminescence, overnight, at 18.8 µM, stronger effect = higher value
# [6] = HIF-1a luciferase reporter signal reduction – MiaPaCa-2 cells, single concentration, counter-screen for HIF-2a inhibitor project, confirmation (AID 651589;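 active means mean inhibition of the reporter signal across four replicates at the single tested dose of 50% or more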); settings: MiaPaCa-2 HIF-1a luciferase reporter, desferoxamine, overnight; at 18.8 µM; stronger effect = higher value
compound,measurement,setting,value
COc1ccc(Oc2cc(NC(=O)c3nn(C)cc3[N+](=O)[O-])cc([N+](=O)[O-])c2)cc1,inhibition,[1],113%
same,inhibition,[2],101%
same,activity,[3],94.2%
same,activity,[4],97.4%
COc1cc(C2c3cc4c(c(O)c3CC3COC(=O)C32)OCO4)cc(OC)c1OC (stereo not given),inhibition,[1],110%
same,inhibition,[2],85%
CC12CCC(O)CC1CCC1C2CCC2(C)C(C3=CC(=O)OC3)CCC12O (stereo not given),activity,[3],87.3%
same,activity,[4],91.6%
CCC(C)(O)C(=O)OC1C(=O)OC2CC3C(C)=CC(=O)C(O)C3(C)C3C4(O)OCC23C1C(C)C4O (stereo not given),inhibition,[5],55.2% (active)
same,inhibition,[6],101% (active)
COc1ccc(-n2nnnc2C(CCc2ccccc2)N2CCC(n3c(=O)[nH]c4ccccc43)CC2)cc1 (stereo not given),inhibition,[1],103%
same,inhibition,[2],101%
same,activity,[3],91.1%
same,activity,[4],88.8%
N#Cc1c(Br)n(C2OC(CO)C(O)C2O)c2ncnc(N)c12 (stereo not given),inhibition,[1],106%
same,inhibition,[2],107%
CN(C)C(=O)Oc1ccc(OCc2nc3ccccc3[nH]2)cc1,activity,[3],75.7%
same,activity,[4],78.1%
CC(=O)c1c(C)n(C2CCCCC2)c2ccc(O)cc12,inhibition,[1],95.6%
same,inhibition,[2],102%
CCCCCN1C(=O)c2cc(OC)ccc2[C@@]2(C(=O)OCC)Cc3cc(Cl)ccc3[C@@H]12,activity,[3],87.2%
same,activity,[4],92.8%
C[C@H]1C[C@@H](C)C(=O)[C@@H]([C@H](O)CC2CC(=O)NC(=O)C2)C1,inhibition,[1],107%
same,inhibition,[2],113%
NC(=S)c1cn(C2OC(CO)C(O)C2O)c2ncnc(N)c12 (stereo not given),activity,[3],59.4%
same,activity,[4],91.2%
COc1ccc2c(c1)[nH]c1c(C)nccc12,inhibition,[1],113%
same,inhibition,[2],97.6%
Cc1nc2cc(C(F)(F)F)ccc2n1C1CCN(Cc2nnnn2Cc2ccc3c(c2)OCO3)CC1,activity,[3],53%
same,activity,[4],54.3%
O=c1[nH]c2ccccc2n1C1CCN(C(c2cccc3ccccc23)c2nnnn2Cc2ccccc2)CC1 (stereo not given),inhibition,[1],103%
same,inhibition,[2],101%
CCOC(=O)[C@]12Cc3cc(OC)ccc3[C@H]1N(C1CCCCC1)C(=O)c1cc(OC)ccc12,activity,[3],57.6%
same,activity,[4],75.7%
CCOC(=O)[C@]12Cc3cc(Cl)ccc3[C@H]1N(Cc1ccccc1)C(=O)c1cc(OC)ccc12,activity,[3],91.9%
same,activity,[4],97.9%
CC1CCOC(=O)C=CC=CC(=O)OC2CC3OC4C5OC5(C)C(O)CC4(COC(=O)C1O)C2(C)C31CO1 (stereo not given),activity,[3],93.7%
same,activity,[4],97.2%
Oc1ccc(-[n+]2c(-c3ccccc3)cc(-c3ccccc3)cc2-c2ccccc2)cc1,activity,[3],90.3%
same,activity,[4],59.6%
CC(C)(C)n1cc(C(=O)c2ccc3ccccc3c2O)cn1,activity,[3],55.8%
same,activity,[4],51%
CCOC(=O)[C@]12Cc3cc(Cl)ccc3[C@H]1N(C1CCCCC1)C(=O)c1ccccc12,activity,[3],98.5%
same,activity,[4],99.3%
CC1=CC2OC3CC4OC(=O)C=CC=CC(=O)OCCC(C)C(O)C(=O)OCC2(CC1)C4(C)C31CO1 (stereo not given),activity,[3],75.6%
same,activity,[4],80.9%
CC(C)(O)/C=C/C(=O)C(C)(O)C1C(O)CC2(C)C3CC=C4C(C=C(O)C(=O)C4(C)C)C3(C)C(=O)CC12C (stereo not given),activity,[3],46.5%
same,activity,[4],81.1%
CC[C@H](C)[C@@H]1NC(=O)CNC(=O)c2csc(n2)[C@H](C(C)(C)O)OC(=O)C(C)(C)[C@H](CCCC(C)(Cl)Cl)OC(=O)c2csc1n2,activity,[3],53.5%
same,activity,[4],78.6%
CNC(=O)Oc1cccc(-c2cn3cc(Cl)ccc3n2)c1,activity,[3],86.8%
same,activity,[4],83%
CCOC(=O)[C@]12Cc3cc(C)ccc3[C@H]1N(C(C)C)C(=O)c1ccccc12,activity,[3],44.4%
same,activity,[4],63.6%
C[C@H]1O[C@@H](OC2CC[C@]3(C=O)[C@H]4CC[C@]5(C)[C@@H](C6=CC(=O)OC6)CC[C@]5(O)[C@@H]4CC[C@]3(O)C2)CC2OC(C)(C)OC21 (stereo not given in full),activity,[3],85.6%
same,activity,[4],92.4%
COc1ccc(-[n+]2c(-c3ccccc3)cc(-c3ccc(C)cc3)cc2-c2ccccc2)cc1,activity,[3],74.3%
same,activity,[4],64.8%
CC1=CC2OC3CC4OC(=O)C=CC=CC(=O)OCCC(C)C(O)C(=O)OCC2(CC1O)C4(C)C31CO1 (stereo not given),activity,[3],92.9%
same,activity,[4],96.9%
CCOC(=O)[C@]12Cc3cc(C)ccc3[C@H]1N(C1CCCCC1)C(=O)c1ccccc12,activity,[3],95.3%
same,activity,[4],96.5%
CN(C)C(=O)O/N=C(\N)COc1ccc(C(C)(C)C)cc1,activity,[3],96.8%
same,activity,[4],98.2%
COc1ccc2nc(-c3ccc(CN4CCC(n5c(=O)[nH]c6ccccc65)CC4)cc3)c(-c3ccccc3)nc2c1,activity,[3],39.8%
same,activity,[4],24.9%
C[C@@H]1O[C@@H](O[C@@H]2C=C3CC[C@@H]4C(CC[C@]5(C)[C@@H](c6ccc(=O)oc6)CC[C@]45O)[C@@]3(C)CC2)[C@H](O)[C@H](O)[C@H]1O (stereo not given in full),activity,[3],82.4%
same,activity,[4],91.5%
CNC(=O)Oc1ccc(-c2cn3cc(Cl)ccc3n2)cc1,activity,[3],85.8%
same,activity,[4],84.1%
